About 2,000 (36%) of roughly 5,500 compounds were called active. Inconclusive results (about 18%) are left out. Cut-off read from the data, not from the text of the source: active = normalized growth mostly below about 0.91 (no sharp cut-off); inconclusive = no clear call, values can overlap the other calls; inactive = mostly above about 0.92. The list shows a part of the results.
Experiment: chemical genetic growth profiling, strain panel (AID 1159580);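 note: tested at 20 µM; growth read once vehicle control cultures reached saturation at 30 °C; 1 = growth at the plate median or of vehicle wells; lower values mean less growth of the strain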
Details: S. cerevisiae deletion strains, growth OD
[1] = locus YAL013W, strain DEP1, hits give low values
[2] = locus YBR229C, strain ROT2, hits give low values
[3] = locus YDL101C, strain DUN1, hits give low values
[4] = locus YDR150W, strain NUM1, hits give low values
[5] = locus YEL061C, strain CIN8, hits give low values
[6] = locus YGR078C, strain PAC10, hits give low values
[7] = locus YHR030C, strain SLT2, hits give low values
[8] = locus YHR087W, strain rtc3, hits give low values
[9] = locus YJL187C, strain SWE1, hits give low values
[10] = locus YJR043C, strain POL32, hits give low values
[11] = locus YJR075W, strain HOC1, hits give low values
[12] = locus YLR039C, strain RIC1, hits give low values
[13] = locus YLR058C, strain SHM2 (second series), hits give low values
[14] = locus YLR085C, strain ARP6, hits give low values
[15] = locus YLR262C, strain YPT6, hits give low values
[16] = locus YML094W, strain GIM5, hits give low values
[17] = locus YMR219W, strain ESC1, hits give low values
[18] = locus YMR263W, strain SAP30, hits give low values
[19] = locus YNL153C, strain GIM3, hits give low values
[20] = locus YNL298W, strain CLA4 (second series), hits give low values
[21] = locus YNL322C, strain KRE1, hits give low values
[22] = locus YNR030W, strain Alg12, hits give low values
[23] = locus YPL055C, strain LGE1, hits give low values
[24] = locus YPL241C, strain CIN2, hits give low values
[25] = locus YPR135W, strain CTF4, hits give low values
[26] = locus YCL061C, strain MRC1, hits give low values

Measured: normalized growth

Cc1ccc(Oc2ccc(C)cc2)cc1
inactive: [1] 0.993 | [2] 0.999 | [3] 1.01 | [4] 0.999 | [5] 0.976 | [6] 1 | [8] 1.03 | [9] 0.993 | [10] 0.992 | [11] 1.01 | locus YKL190W, strain CNB1, hits give low values 1 | [12] 0.897 | [13] 0.991 | [14] 0.864 | [15] 0.889 | [16] 1.06 | [17] 1 | [18] 0.969 | locus YNL128W, strain TEP1, hits give low values 0.995 | [19] 0.999 | [20] 0.96 | [21] 0.993 | [22] 0.962 | [23] 1.02 | [24] 0.936 | [25] 0.912
active: [7] 0.663

Cc1ccc2cc(C)c(C)cc2c1
inactive: [1] 0.994 | [2] 0.991 | [26] 0.992 | [3] 1.02 | [4] 1.05 | [5] 1 | [6] 0.99 | [7] 0.729 | [8] 1.01 | [9] 0.993 | [10] 0.989 | [11] 0.961 | [12] 0.897 | [13] 0.992 | [14] 0.949 | [15] 0.831 | [16] 1 | [17] 1.01 | [18] 1 | locus YMR307W, strain GAS1, hits give low values 0.742 | [19] 0.952 | [20] 0.957 | [21] 0.985 | [22] 0.958 | locus YOL006C, strain TOP1, hits give low values 0.902 | [23] 1.02 | [24] 0.995 | [25] 0.899

CC(C)(N=NC(C)(C)C(=N)N)C(=N)N
inactive: locus YAL021C, strain ccr4, hits give low values 0.995 | locus YAL026C, strain drs2, hits give low values 1.05 | locus YAL030W, strain snc1, hits give low values 1.02 | locus YBL061C, strain skt5, hits give low values 1.02 | locus YBR009C, strain hhf1, hits give low values 1.07 | locus YBR023C, strain chs3, hits give low values 1.02 | locus YBR171W, strain sec66, hits give low values 1.03 | locus YBR231C, strain swc5, hits give low values 1.04 | locus YBR279W, strain paf1, hits give low values 1.03 | locus YCL011C, strain gbp2, hits give low values 1.03 | locus YCL016C, strain dcc1, hits give low values 1.03 | [26] 1.03 | locus YCL069W, strain vba3, hits give low values 1.02 | locus YCR088W, strain abp1, hits give low values 1.02 | locus YDL005C, strain med2, hits give low values 1.03 | locus YDL040C, strain nat1, hits give low values 1.02 | locus YDR001C, strain nth1, hits give low values 1.02 | locus YDR069C, strain doa4, hits give low values 1.03 | locus YDR137W, strain rgp1, hits give low values 0.998 | locus YDR159W, strain sac3, hits give low values 1.05 | locus YDR195W, strain ref2 1 | locus YDR297W, strain sur2, hits give low values 1.02 | locus YDR334W, strain swr1, hits give low values 1.03 | locus YDR335W, strain msn5, hits give low values 1.02 | locus YDR392W, strain spt3, hits give low values 0.98 | locus YEL003W, strain gim4, hits give low values 1.03 | locus YEL037C, strain rad23, hits give low values 1.02 | locus YEL061C, strain CIN8 (second series), hits give low values 1.02 | locus YER015W, strain faa2, hits give low values 1.03 | locus YER016W, strain bim1, hits give low values 1.04 | locus YER111C, strain swi4, hits give low values 1.03 | locus YER155C, strain BEM2 (second series), hits give low values 1.03 | locus YFR010W, strain ubp6, hits give low values 1.03 | locus YGL167C, strain pmr1, hits give low values 1.03 | locus YGL173C, strain kem1, hits give low values 1.05 | locus YGL227W, strain vid30, hits give low values 1.02 | locus YGL240W, strain doc1, hits give low values 1.04 | locus YGL253W, strain hxk2, hits give low values 1.01 | locus YHR013C, strain ard1, hits give low values 1.05 | locus YHR027C, strain rpn1, hits give low values 1.03 | [7] 0.971 | locus YHR079C, strain IRE1, hits give low values 0.971 | locus YHR142W, strain chs7, hits give low values 0.965 | locus YJL092W, strain hpr5, hits give low values 1.03 | locus YJL095W, strain BCK1 (second series), hits give low values 1.02 | locus YJL095W, strain BCK1, hits give low values 0.969 | locus YJL115W, strain asf1, hits give low values 1.02 | locus YJL129C, strain trk1, hits give low values 1.03 | locus YJL154C, strain vps35, hits give low values 1.02 | locus YJL164C, strain tpk1, hits give low values 1.02 | locus YJL166W, strain qcr8, hits give low values 1.01 | [9] 1.02 | locus YJR066W, strain TOR1, hits give low values 0.896 | locus YKL160W, strain elf1, hits give low values 0.99 | locus YKR026C, strain gcn3, hits give low values 1.02 | locus YKR091W, strain srl3, hits give low values 1.02 | locus YLL001W, strain dnm1, hits give low values 1.03 | locus YLL026W, hits give low values 1.02 | locus YLL041C, strain sdh2, hits give low values 1.02 | locus YLR027C, strain aat2, hits give low values 1.03 | locus YLR113W, strain HOG1, hits give low values 0.985 | locus YLR221C, strain rsa3, hits give low values 1.02 | locus YLR258W, strain gsy2, hits give low values 1.04 | locus YLR262C, strain YPT6 (second series), hits give low values 1.03 | locus YLR320W, strain mms22, hits give low values 1.07 | locus YLR342W, strain FKS1, hits give low values 1.03 | locus YLR357W, strain rsc2, hits give low values 1.06 | locus YLR370C, strain arc18, hits give low values 1.03 | locus YLR384C, strain iki3, hits give low values 1.02 | locus YML120C, strain ndi1, hits give low values 1.04 | locus YMR058W, strain fet3, hits give low values 1.03 | locus YMR125W, strain sto1, hits give low values 1.04 | locus YMR129W, hits give low values 1.01 | locus YMR205C, strain PFK2, hits give low values 1.08 | locus YMR231W, strain pep5, hits give low values 1.02 | locus YNL071W, strain lat1, hits give low values 1.02 | locus YNL183C, strain NPR1, hits give low values 0.906 | locus YNL209W, strain ssb2, hits give low values 1.03 | locus YNL248C, strain rpa49, hits give low values 0.99 | locus YNL322C, strain KRE1 (second series), hits give low values 1.01 | locus YNR049C, strain mso1, hits give low values 1.02 | locus YOR001W, strain rrp6, hits give low values 1.02 | locus YOR070C, strain gyp1, hits give low values 1.04 | locus YOR080W, strain dia2, hits give low values 1.03 | locus YOR083W, strain WHI5, hits give low values 0.988 | locus YOR106W, strain vam3, hits give low values 0.886 | locus YOR231W, strain MKK1, hits give low values 0.976 | locus YOR265W, strain rbl2, hits give low values 1.02 | locus YOR270C, strain vph1, hits give low values 1.02 | locus YOR290C, strain snf2, hits give low values 1 | locus YPL051W, strain arl3, hits give low values 1.01 | locus YPL078C, strain atp4, hits give low values 0.983 | locus YPL106C, strain sse1, hits give low values 1.05 | locus YPL240C, strain hsp82, hits give low values 1.01 | locus YPL256C, strain CLN2, hits give low values 0.979

Reference: PubChem BioAssay AID1159580 (chemical genetic matrix, 2015)
